What all share (design): scale not given: direction of the effect not stated beside the values
Experiment [1] concerns the target Protein translocase subunit SecA (Escherichia coli (strain K12)) (UniProt P10408). The experiment in a line: Assay to Identify E. coli SecA ATPase Inhibitors. It counts as functional. The conditions noted are these: 30 µM.
Experiment [2] deals with T1, Ubiquitin-activating enzyme e1, putative (Leishmania donovani (strain BPK282A1)) (UniProt E9BSI1).
T1 sequence (whole entry): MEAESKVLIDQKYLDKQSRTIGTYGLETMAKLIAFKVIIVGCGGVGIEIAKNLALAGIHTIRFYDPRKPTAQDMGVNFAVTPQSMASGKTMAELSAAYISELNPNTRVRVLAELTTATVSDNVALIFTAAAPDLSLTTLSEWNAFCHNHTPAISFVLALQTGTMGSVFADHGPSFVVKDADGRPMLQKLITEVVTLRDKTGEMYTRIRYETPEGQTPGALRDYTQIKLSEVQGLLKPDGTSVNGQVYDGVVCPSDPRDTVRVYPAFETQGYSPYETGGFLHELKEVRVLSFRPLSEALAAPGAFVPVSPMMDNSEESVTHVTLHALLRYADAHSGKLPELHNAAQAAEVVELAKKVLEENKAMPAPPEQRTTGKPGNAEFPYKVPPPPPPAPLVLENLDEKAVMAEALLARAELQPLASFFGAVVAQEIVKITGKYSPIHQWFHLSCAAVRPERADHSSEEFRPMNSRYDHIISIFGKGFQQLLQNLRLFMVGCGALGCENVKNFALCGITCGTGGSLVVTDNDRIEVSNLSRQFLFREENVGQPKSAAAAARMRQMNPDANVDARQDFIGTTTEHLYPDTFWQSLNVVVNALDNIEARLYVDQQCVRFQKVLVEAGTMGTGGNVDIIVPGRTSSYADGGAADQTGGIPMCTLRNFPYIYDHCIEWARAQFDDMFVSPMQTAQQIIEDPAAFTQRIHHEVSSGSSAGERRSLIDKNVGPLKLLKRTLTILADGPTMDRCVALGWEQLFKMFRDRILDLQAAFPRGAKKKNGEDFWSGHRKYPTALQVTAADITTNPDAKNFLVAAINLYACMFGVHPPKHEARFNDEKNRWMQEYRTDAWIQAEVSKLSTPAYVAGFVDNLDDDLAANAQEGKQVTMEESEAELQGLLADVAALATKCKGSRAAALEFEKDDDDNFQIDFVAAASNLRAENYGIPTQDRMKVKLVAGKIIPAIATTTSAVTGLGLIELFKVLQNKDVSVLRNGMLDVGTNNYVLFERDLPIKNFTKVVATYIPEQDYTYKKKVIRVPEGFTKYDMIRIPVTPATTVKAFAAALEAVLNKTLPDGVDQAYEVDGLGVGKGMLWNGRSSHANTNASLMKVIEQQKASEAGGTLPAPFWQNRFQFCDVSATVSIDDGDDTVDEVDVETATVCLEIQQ
Nature of the experiment: Leishmania donovani Ubiquitin Activating Enzyme (LdE1). In kind it is functional. The conditions noted are these: 30 µM.

In experiment [3] the target is AMP-activated protein kinase, AMPK (Homo sapiens) (UniProt P54646+O43741+P54619+Q9UGJ0+Q9Y478+Q13131+Q9UGI9). The experiment in a line: AMP-dependent Kinase enzyme assay. An in vitro enzyme assay that detects ADP turnover that is directly proportional to AMPK activity. This uses naive AMPK that is activated during the assay with MK-8722. It counts as functional. The following applies: 30 µM.

The target in experiment [4] is Sialic acid-binding Ig-like lectin 9 (Homo sapiens) (UniProt Q9Y336). Nature of the experiment: Hs-Siglec9 ALPHAscreen SOP 20170721. The following applies: 10 µM.
Sialic acid-binding Ig-like lectin 9 (Homo sapiens), sequence (Q9Y336 whole entry): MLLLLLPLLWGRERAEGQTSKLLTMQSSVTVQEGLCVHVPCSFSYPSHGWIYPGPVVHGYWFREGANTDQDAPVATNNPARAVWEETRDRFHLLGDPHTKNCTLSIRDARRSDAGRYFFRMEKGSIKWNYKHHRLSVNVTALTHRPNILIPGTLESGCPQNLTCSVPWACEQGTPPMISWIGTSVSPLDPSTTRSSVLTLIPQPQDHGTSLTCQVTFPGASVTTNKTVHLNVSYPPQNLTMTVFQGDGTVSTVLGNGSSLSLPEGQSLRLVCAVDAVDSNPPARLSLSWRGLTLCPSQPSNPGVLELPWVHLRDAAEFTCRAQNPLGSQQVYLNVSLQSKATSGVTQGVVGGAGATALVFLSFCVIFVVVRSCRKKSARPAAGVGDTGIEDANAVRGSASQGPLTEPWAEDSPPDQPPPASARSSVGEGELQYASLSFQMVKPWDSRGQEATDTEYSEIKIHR
In another experiment the test system is Trypanosoma cruzi. Nature of the experiment: Trypanosoma cruzi phosphomannomutase and mannose-1-phosphate guanylyltransferase assay. It counts as functional. The conditions noted are these: 10 µM.
The target of experiment [5] is T2, Arginase-2, mitochondrial (Homo sapiens) (UniProt P78540).
T2 sequence (whole entry): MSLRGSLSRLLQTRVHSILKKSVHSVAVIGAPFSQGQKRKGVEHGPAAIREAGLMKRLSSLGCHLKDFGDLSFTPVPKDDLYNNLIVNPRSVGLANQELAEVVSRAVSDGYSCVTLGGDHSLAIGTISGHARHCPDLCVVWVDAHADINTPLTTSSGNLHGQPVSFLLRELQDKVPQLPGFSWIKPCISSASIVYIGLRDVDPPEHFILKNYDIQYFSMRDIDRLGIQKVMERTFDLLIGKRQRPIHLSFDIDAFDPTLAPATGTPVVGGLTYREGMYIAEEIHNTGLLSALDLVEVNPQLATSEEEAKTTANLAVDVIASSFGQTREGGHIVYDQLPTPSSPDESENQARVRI
The experiment in a line: in vitro enzyme assay to detect the production of urea directly proportional to the activity of Arginase II. Note: in the data most compounds retested in dose-response had high values. The following applies: 33.3 µM. It counts as functional.

Experiment [6] deals with T3, Proteasome subunit beta (Trypanosoma cruzi) (UniProt O96673).
T3 sequence (whole entry): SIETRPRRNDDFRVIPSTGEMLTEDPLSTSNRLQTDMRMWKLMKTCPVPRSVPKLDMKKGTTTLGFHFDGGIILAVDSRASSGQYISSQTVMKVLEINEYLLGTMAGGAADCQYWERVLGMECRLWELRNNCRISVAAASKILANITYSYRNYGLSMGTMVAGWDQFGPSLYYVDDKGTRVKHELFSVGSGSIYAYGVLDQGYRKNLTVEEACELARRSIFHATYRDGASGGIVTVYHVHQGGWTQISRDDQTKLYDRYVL
The experiment in a line: Trypanosoma cruzi proteasome chymotrypsin-like activity (TcProtChymo) assay. Note: in the data most compounds retested in dose-response had high values. The conditions noted are these: 9.37 µM. In kind it is functional.

For a further experiment, the species on record is Homo sapiens. The experiment in a line: To identify inhibition of the IFN signalling (Jak-Stat) pathway via expression of an eGFP reporter gene under the control of an IFN-stimulated response element (ISRE) containing MxA promoter. It counts as functional. The conditions noted are these: 30 µM. Background: A reporter such as luciferase makes a cellular process visible.

The target of experiment [7] is T4, Tyrosyl-tRNA synthetase, putative (Trypanosoma cruzi (strain CL Brener)) (UniProt Q4DSP6).
T4 sequence (whole entry): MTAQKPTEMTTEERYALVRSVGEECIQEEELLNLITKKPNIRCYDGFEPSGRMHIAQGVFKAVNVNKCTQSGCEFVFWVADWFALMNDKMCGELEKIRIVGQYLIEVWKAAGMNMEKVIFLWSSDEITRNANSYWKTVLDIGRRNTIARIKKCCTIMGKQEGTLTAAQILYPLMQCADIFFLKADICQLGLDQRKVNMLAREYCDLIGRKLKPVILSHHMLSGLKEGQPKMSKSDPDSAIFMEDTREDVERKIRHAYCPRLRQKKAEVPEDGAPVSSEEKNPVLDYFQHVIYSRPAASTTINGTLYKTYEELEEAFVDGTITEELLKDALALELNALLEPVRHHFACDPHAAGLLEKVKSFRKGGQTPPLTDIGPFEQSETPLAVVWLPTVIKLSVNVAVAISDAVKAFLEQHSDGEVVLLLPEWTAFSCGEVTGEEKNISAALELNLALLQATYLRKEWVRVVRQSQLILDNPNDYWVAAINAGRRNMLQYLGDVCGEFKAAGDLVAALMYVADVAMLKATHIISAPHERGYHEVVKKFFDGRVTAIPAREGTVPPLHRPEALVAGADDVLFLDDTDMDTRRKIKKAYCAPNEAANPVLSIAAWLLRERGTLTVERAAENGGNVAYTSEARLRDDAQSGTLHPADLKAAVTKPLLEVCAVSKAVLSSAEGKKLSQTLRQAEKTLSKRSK
Nature of the experiment: Trypanosoma cruzi tyrosyl tRNA synthetase (TcYRS) _High Tyrosine SOP. Note: in the data most compounds retested in dose-response had high values. In kind it is functional. The following applies: 30 µM.

Experiment [8] has as its target T4, Tyrosyl-tRNA synthetase, putative (Trypanosoma cruzi (strain CL Brener)). The experiment in a line: Trypanosoma cruzi tyrosyl tRNA synthetase (TcYRS) SOP. It counts as functional. The following applies: 30 µM.
Experiment [9] concerns the target Chromo domain-containing protein 1 (Saccharomyces cerevisiae (strain ATCC 204508 / S288c) (Baker's yeast)) (UniProt P32657). Nature of the experiment: ScCHD-1 Enzyme Inhibition Assay. Note: in the data most compounds retested in dose-response had high values. It counts as functional. The following applies: 30 µM.

For some of these results: Measured potencies and affinities stand elsewhere.

Chromo domain-containing protein 1 (Saccharomyces cerevisiae (strain ATCC 204508 / S288c) (Baker's yeast)), sequence (P32657 whole entry, the tested form may be a part): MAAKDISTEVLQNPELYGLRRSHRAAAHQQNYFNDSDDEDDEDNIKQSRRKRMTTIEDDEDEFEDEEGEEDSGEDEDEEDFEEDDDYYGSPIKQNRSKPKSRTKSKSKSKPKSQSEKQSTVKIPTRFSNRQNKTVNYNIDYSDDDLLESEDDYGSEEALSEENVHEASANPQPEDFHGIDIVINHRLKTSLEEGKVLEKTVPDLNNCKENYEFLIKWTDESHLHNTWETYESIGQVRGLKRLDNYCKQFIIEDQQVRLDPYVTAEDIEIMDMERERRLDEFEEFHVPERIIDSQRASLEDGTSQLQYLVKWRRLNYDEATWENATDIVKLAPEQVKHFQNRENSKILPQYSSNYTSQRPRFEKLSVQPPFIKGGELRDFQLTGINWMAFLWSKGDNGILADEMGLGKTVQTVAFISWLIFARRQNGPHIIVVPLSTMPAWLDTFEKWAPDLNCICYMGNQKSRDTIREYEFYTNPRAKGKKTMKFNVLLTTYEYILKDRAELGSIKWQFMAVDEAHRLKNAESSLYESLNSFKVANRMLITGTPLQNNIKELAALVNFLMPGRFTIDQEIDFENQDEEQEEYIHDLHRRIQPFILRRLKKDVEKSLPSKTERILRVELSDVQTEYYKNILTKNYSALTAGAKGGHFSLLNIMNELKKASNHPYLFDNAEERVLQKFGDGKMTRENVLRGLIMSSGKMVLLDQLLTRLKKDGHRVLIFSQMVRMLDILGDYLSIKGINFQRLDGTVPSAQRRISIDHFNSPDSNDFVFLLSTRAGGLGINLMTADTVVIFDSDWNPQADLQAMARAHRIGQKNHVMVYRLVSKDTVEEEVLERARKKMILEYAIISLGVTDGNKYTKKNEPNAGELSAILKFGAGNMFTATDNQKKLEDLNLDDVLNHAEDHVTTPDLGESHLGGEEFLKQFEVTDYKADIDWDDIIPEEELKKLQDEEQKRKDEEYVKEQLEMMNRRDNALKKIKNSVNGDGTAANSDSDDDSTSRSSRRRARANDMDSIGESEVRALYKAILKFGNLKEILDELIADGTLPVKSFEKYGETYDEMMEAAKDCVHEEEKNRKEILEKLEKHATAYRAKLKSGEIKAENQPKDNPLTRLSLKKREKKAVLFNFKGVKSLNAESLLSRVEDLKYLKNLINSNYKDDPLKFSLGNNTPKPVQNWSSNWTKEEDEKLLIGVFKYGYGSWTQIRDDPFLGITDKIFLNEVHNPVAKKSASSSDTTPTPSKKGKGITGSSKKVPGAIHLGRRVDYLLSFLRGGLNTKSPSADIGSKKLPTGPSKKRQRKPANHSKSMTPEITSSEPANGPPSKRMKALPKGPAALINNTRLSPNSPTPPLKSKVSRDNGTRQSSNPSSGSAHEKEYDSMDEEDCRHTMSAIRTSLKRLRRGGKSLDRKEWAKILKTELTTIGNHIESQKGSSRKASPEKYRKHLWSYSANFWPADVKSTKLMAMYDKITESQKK
Protein translocase subunit SecA (Escherichia coli (strain K12)), sequence (P10408 whole entry): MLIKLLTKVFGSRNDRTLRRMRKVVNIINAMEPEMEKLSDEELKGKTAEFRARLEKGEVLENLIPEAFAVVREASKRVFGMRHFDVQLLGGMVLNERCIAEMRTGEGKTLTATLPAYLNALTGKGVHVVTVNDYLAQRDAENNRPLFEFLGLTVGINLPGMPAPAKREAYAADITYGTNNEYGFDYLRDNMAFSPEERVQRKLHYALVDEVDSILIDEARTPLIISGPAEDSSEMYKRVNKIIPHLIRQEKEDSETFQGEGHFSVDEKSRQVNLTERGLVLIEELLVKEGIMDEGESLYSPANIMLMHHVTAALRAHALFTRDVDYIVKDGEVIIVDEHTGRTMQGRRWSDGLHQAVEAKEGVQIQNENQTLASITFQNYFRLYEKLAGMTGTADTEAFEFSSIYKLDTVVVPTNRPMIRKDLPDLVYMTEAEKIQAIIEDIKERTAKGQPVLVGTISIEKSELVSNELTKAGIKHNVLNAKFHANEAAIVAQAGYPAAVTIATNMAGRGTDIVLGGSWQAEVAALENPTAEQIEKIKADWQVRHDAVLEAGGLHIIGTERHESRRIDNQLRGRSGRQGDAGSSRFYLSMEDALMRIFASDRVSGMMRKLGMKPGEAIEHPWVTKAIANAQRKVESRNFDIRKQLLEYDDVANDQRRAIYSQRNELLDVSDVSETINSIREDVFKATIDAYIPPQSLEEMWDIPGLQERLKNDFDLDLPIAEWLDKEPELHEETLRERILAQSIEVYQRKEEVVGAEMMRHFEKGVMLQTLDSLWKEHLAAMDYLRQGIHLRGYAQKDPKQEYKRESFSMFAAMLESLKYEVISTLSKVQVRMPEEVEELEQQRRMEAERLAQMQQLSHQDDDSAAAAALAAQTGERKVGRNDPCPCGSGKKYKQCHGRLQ

As to `COCCCNC(=O)CN(C)C(=O)c1cc(C)sc1C`, the Percent Effect was -3.23% in [1]; -359% in experiment [2]; 0.833% in [3]; 1.88% in [4]; -4.55% in the experiment on Trypanosoma cruzi; -1.66% in experiment [5]. In addition, the Percent Effect was 4.67% in [6]; 14.8% in the experiment filed under Homo sapiens; 5.94% in experiment [7]; 15.8% in experiment [8]; -1.76% in experiment [9].
For the compound `N#Cc1cc(NC(=O)c2ccsc2)ccc1N1CCC(O)CC1`, the Percent Effect in experiment [1] was -2.1%; in experiment [2], 13.5%; in experiment [3], -3.83%; in [4], 18.9%; in the experiment on Trypanosoma cruzi, 5.99%; in experiment [5] it was 12.9%. For the same compound, the Percent Effect in experiment [6] was 19.3%; in the experiment listed under Homo sapiens, 27.8%; in [7], 4.76%; in experiment [8], 14.6%; in [9], -1.54%.
As to `CC(C)c1nnc(CN2CCCC2Cn2cncn2)o1` (stereo not drawn), the Percent Effect in experiment [1] is -4.03%; in experiment [2] it was 18.2%; in experiment [3], -9.21%; in experiment [4], 3.1%; with Trypanosoma cruzi, 5.99%; in experiment [5] it was 3.92%. Moreover, the Percent Effect in experiment [6] was 10.3%; in the experiment filed under Homo sapiens it was -4.77%; in experiment [7], 6.8%; in [8], 24.4%; in experiment [9], -9.98%.
As to `Cc1cnn(C2CN(Cc3nc(-c4ccco4)no3)C2)c1`, the Percent Effect in [1] was -7.03%; in experiment [2], 13%; in experiment [3], 26.4%; in experiment [4], 11.1%; in the experiment on Trypanosoma cruzi it was 0.374%; in [5] it was -0.356%. Further, the Percent Effect is 5.41% in experiment [6]; 10.2% in the experiment listed under Homo sapiens; 10.7% in experiment [7]; 19.5% in experiment [8]; -2.84% in experiment [9].
In the case of `Cc1cc(C(=O)N2CC[C@@H]3CN(S(C)(=O)=O)CCO[C@@H]3C2)c(C)o1`, the Percent Effect in experiment [1] was -2.68%; in experiment [2], 13.5%; in [3] it was 1.13%; in [4], -7.58%; in the experiment on Trypanosoma cruzi it was -3.62%; in experiment [5], 2.87%. The Percent Effect is 25.6% in [6]; -7.91% in the experiment filed under Homo sapiens; 4.32% in experiment [7]; 15.4% in experiment [8]; -2.64% in [9].
Regarding `CSc1ccc(-c2nc(CN3CCC(NC(C)=O)C3)c(C)o2)cc1` (stereo not drawn), the Percent Effect in experiment [1] is -6.31%; in experiment [2], -5.41%; in [3] it was 0.887%; in experiment [4], -0.709%; in the experiment on Trypanosoma cruzi, -4.25%; in [5], -3.33%. Also, the Percent Effect is 2.93% in experiment [6]; 18.4% in the experiment listed under Homo sapiens; 4.76% in experiment [7]; 7.32% in experiment [8]; -1.88% in [9].
On to `COc1ncccc1NC(=O)NCC1CCS(=O)(=O)C1` (stereo not drawn), for which the Percent Effect was -2.59% in [1]; 20.8% in experiment [2]; -3.16% in [3]; 6.78% in experiment [4]; -0.936% with Trypanosoma cruzi; -3.92% in experiment [5]. In addition, the Percent Effect in experiment [6] was 4.22%; in the experiment filed under Homo sapiens it was -12.2%; in [7], 5.83%; in [8], 12.2%; in experiment [9], -8.21%.
`CC(C)COCC(NC(=O)c1ccccn1)c1ccco1` (stereo not drawn): the Percent Effect is -2.06% in [1]; 13.5% in [2]; -1.56% in experiment [3]; 0.407% in experiment [4]; 4.62% with Trypanosoma cruzi; -8.02% in [5]. Moreover, the Percent Effect in [6] is 5.04%; in the experiment filed under Homo sapiens, 5.29%; in [7], 9.36%; in [8] it was 16.1%; in experiment [9] it was -8.79%.

The values above are taken from ChEMBL document CHEMBL3988442, “University of Dundee, Small-Polar-MMV Screening Library” (2021).
